Anthrax LF inh2: anthrax lethal factor protease inhibition; 360,000 tested, 0.12% active; inhibition, % at 10 µM; multiplex microsphere protease cleavage assay, LF; further: plate controls were buffer without enzyme for full effect and enzyme alone for no effect
Target sequence (P15917 whole entry, looked up): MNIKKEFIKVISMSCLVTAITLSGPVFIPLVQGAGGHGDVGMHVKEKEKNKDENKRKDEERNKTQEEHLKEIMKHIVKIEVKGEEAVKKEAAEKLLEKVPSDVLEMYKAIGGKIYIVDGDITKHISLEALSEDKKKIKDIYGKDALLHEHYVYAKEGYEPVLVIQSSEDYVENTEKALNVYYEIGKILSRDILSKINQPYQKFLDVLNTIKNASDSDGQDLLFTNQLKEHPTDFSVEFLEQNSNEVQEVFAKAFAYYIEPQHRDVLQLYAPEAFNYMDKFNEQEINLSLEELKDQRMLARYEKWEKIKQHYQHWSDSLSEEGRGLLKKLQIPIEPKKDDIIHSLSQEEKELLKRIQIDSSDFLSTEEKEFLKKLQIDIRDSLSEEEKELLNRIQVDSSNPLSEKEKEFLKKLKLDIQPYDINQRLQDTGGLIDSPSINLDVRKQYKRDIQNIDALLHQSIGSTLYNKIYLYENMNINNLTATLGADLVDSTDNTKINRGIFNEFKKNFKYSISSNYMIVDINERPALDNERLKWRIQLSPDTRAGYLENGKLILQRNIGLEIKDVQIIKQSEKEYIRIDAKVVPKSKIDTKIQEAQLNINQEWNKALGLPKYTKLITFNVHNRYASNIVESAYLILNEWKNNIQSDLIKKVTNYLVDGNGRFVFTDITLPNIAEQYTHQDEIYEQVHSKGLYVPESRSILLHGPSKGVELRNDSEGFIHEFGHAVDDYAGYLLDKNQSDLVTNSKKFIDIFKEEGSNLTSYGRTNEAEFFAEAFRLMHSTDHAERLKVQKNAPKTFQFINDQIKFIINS
3CLpro inhibitor: SARS-CoV 3CLpro protease inhibition | P0C6X7 | recombinant SARS-CoV 3CLpro, quenched FRET peptide cleavage | inhibition, % at 6 µM | 290,000 tested, 0.14% active | AID 1706; in the data active means inhibition above about 12%
BoNT-A LC inh2: blocks Botulinum neurotoxin A light chain protease | AID 588499 | 360,000 tested, 0.17% active | multiplex microsphere protease substrate cleavage, flow cytometry | inhibition, % at 10 µM; further: plate controls were buffer without enzyme for full effect and enzyme alone for no effect
Bead autofluor: flagged as autofluorescent in microsphere protease counterscreen | compound autofluorescence counterscreen, microsphere flow cytometry; active compounds read high | fluorescence intensity (no concentration beside the values) | 360,000 tested, 3.1% active | AID 624483; in the data active means fluorescence intensity above about 16000; inconclusive means no clear call, values can overlap the other calls
BoNT F protease: inhibitors of Botulinum neurotoxin F light chain protease | Multiplex microsphere protease cleavage assay, flow cytometry | inhibition, % at 10 µM | 360,000 tested, 0.22% active; in the data active means inhibition above about 35%, passing the limit was not always enough; inconclusive means no clear call, values can overlap the other calls; further: plate controls were buffer without enzyme for full effect and enzyme alone for no effect
Numbers without * were called inactive; ? = inconclusive; . = no result shown; ! = not confirmed by another sample. Compounds with a hit are over-represented: about 3.5% of the library has one in this group of screens. Unless noted, no stated cut-off is given here; in the data, active means inhibition above about 30%; inconclusive means no clear call, values can overlap the other calls; inactive means below that.

SMILES	Anthrax LF inh2	3CLpro inhibitor	BoNT-A LC inh2	Bead autofluor	BoNT F protease
O=C(COC(=O)CCCSc1nc2ccccc2[nH]1)Nc1cccc(F)c1	-0.7	3.0	-1.6	6727	-7.7
Cc1ccccc1CN(c1ccc(C(=O)Nc2ccccc2C(=O)N2CCCC2)cc1)S(C)(=O)=O	6.3	3.4	0.3	4233	2.2
O=C(NC(=S)NC1CCCCCCCCCCC1)c1cccnc1	-2.4	0.5	-0.7	2833	-23.2
O=C1C2ON(c3ccccc3)C(c3ccncc3)C2C(=O)N1c1ccc(N2CCOCC2)cc1 (configuration not stated)	-7.4	0.7	0.1	4223	-0.7
Cc1ccc(N2C(=O)NC(=O)/C(=C/c3ccc(OC(=O)c4cccs4)cc3)C2=O)cc1	-4.3	7.3	?	24767*	-5.6
O=C1C(=O)N(CCCn2ccnc2)C(c2cccnc2)/C1=C(/O)c1ccc(F)cc1 (configuration not stated)	2.1	.	0.1	23173*	-1.3
COCCCN(C(C)=O)c1nc(-c2ccccc2)cs1	-1.6	-4.0	?	21845*	-0.5
Cc1nc(-c2cccnc2)sc1C(N)=O	-3.4	3.8	-2.2	16867*	-9.0
O=C(O)c1cc(-c2ccccn2)n[nH]1	1.3	0.3	0.7	22786*	0.6
Cc1ccc2c(c1)C(c1ccccc1)N(C(=O)c1cccc([N+](=O)[O-])c1)CC(=O)N2 (configuration not stated)	-1.4	0.4	-9.6	3716	-10.7
O=C(Nc1cccnc1)Nc1ccc(Br)cc1Cl	-3.3	9.4	-0.5	16594*	-2.0
COc1ccc(C2=[N+]([O-])C(C)(C)C(c3ccccc3)=N2)cc1	-10.0	-2.1	-0.4	4588	-3.3
CC(=O)c1cc(F)c(N2CCCC2)cc1C	1.0	5.3	0.5	5173	15.1
COCCNC(=O)C1(C)C=CC2(CCCCC2)N1C(=O)c1ccccc1 (configuration not stated)	3.7	-0.7	-0.7	3820	-10.0
CCc1c(C)c2ccc(OCC(=O)OC)cc2oc1=O	-4.9	-0.1	?	17530*	-9.9
CCOC(=O)C1(C)CCCCCN1C(=O)c1ccco1 (configuration not stated)	0.1	.	-0.4	3925	2.5
C=CCn1c(Cc2cccs2)nnc1SCC(=O)Nc1ccc(OC)cc1	-2.1	-0.9	0.3	16196*	0.3
O=C(CCl)N1c2ccccc2Sc2ccc3ccccc3c21	-2.1	.	-0.1	3468	0.1
CCSc1nnc(NC(=O)c2cccnc2)s1	-4.7	-6.0	9.8	19138*	13.1
C=CCNC(=S)NC(=O)c1ccc(C)c(Br)c1	-6.2	-1.1	1.2	4171	-1.3
Cc1cc(C(=O)Nc2nc3c(s2)CCCC3)cs1	-4.1	0.2	-1.8	16226*	-4.0
Cc1ccc(C)c(-c2cc(C(=O)Nc3sc(C)c(C)c3C(N)=O)c3ccccc3n2)c1	-0.5	-1.6	?	23000*	0.0
O=C(CSc1nc(O)cc(=O)n1-c1ccccc1)Nc1ccc(Br)cn1	1.4	1.5	-0.5	3237	-2.4
Cc1ccc(S(=O)(=O)N2CCN(CC(=O)NC3CCCc4ccccc43)CC2)cc1C (configuration not stated)	-0.2	-2.0	-0.1	21955*!	6.1
Cc1ccc(SCC(=O)NCCN2C(=O)CSC2=O)cc1C	-0.6	2.8	-0.5	23097*	1.0
SMILES	Anthrax LF inh2	3CLpro inhibitor	BoNT-A LC inh2	Bead autofluor	BoNT F protease
CCCN1Cc2cccc(C(=O)Nc3cc(OC)cc(OC)c3)c2C1=O	-7.8	1.2	1.0	22619*	1.7
Clc1ccc(Cn2cc(Br)cn2)cc1Cl	-2.0	1.9	-0.7	10607	-4.7
C(=N\n1cnnc1)/c1cccn1-c1ccccc1	-2.0	1.9	-1.5	16775*	-4.3
Cc1ccc(S(=O)(=O)N2CCN(C(=O)c3ccccc3)C2C(C)C)cc1 (configuration not stated)	2.6	-2.6	0.4	6713	1.9
COc1ccc(NC(=O)CCC(=O)Nc2ccc3nc(N4CCOCC4)cc(C)c3c2)c(OC)c1	0.0	-6.4	0.4	5267	-5.3
Clc1ccc(OCCCc2nc(-c3cccnc3)no2)c(Cl)c1	-0.6	-3.7	6.0	21481*	3.5
CCc1cccc(CC)c1-n1c(SCC(=O)N2CCc3ccccc3C2)nnc1-c1cccnc1	15.5	3.2	17.9	36354*	19.1
COCCn1c(SCC(=O)Nc2ccc3c(c2)OCCO3)nnc1-c1c[nH]c2ccccc12	-5.4	-0.1	1.8	22982*	-0.3
Cc1ccc(-n2nc3c(c2NC(=O)c2ccc(S(=O)(=O)N4CCOCC4)cc2)CSC3)c(C)c1	-1.6	2.5	1.1	11803	8.8
O=S(=O)(c1ccc(Cl)cc1)N1CCCc2ccccc21	-4.6	0.4	-0.5	3196	-13.4
O=C(Nc1ccncc1)c1cccn(Cc2ccccc2)c1=O	-6.1	0.5	-0.7	4372	1.1
Cc1ccc(C)c(Cn2nnc3c(=O)[nH]c(C4CCN(C(=O)c5cccs5)CC4)nc32)c1	-5.4	2.6	-0.7	3814	1.6
CCOC(=O)C1C(=O)CC(C)(O)C(C(=O)OCC)C1c1ccc(OCC)cc1 (configuration not stated)	2.2	1.6	1.5	8440	7.8
O=C(COC(=O)/C=C/c1ccc([N+](=O)[O-])cc1)NCC1CCCO1 (configuration not stated)	-0.6	7.1	0.5	3171	5.8
C=CCNC(=O)CCNS(=O)(=O)c1ccc(Br)cc1	-4.8	-8.3	2.0	22875*	0.1
O=C(Cn1cnc2c(nnn2Cc2ccc(Cl)cc2)c1=O)NC1CCCC1	-3.3	-1.0	-0.2	11745	3.5
COc1ccccc1NC(=S)N1CC(C)(C)C1=O	5.6	-3.5	-0.3	4168	-11.7
COc1ccc2cc(CN(C(=O)Nc3ccccc3)C3CCCC3)c(=O)[nH]c2c1	-1.4	-0.4	-2.8	23679*	-5.5
Cc1c2c(nc3c(C(=O)NC4CC4)cnn13)CCCC2	-6.7	-6.4	4.7	21129*	5.5
CCOC(=O)C1C(c2ccccc2Cl)NC(=O)N(C)C1(O)C(F)(F)F (configuration not stated)	-5.4	0.3	-2.4	16952*	-3.6
CCOC(=O)c1ccc(NC(=S)N2CCN(Cc3ccccc3)CC2)cc1	-1.8	-0.2	-0.4	1944	-2.3
C=CCNc1nc(-c2ccccc2)nc(-n2ccnc2)n1	0.1	2.5	5.4	18305*	8.3
CC(C)C(=O)N1CCN(c2ccccc2NC(=S)NC(=O)c2cccs2)CC1	1.5	3.8	1.1	4510	-3.9
COC(=O)Nc1ccc(NC(C)=O)cc1	-0.7	7.4	-1.3	23186*	-1.2
COc1ccccc1NC(=O)c1cccnc1	-4.7	-1.0	-0.4	3025	-14.4
C=CCN=C(NC#N)SCC(=O)c1cccc(OC)c1	-2.5	-4.5	?	22163*	-8.1
CC(C)Cc1nnc(NC(=O)c2cc(-c3ccncc3)nc3ccccc23)s1	-13.2	-6.8	1.3	5007	-29.0
C/C(=C\C(=O)c1ccc(Cl)cc1)Nc1ccc(N2CCOCC2)cc1	-6.6	-2.5	-10.1	16147*	-34.7
CCCC(=O)Nc1ccc2oc(-c3ccc(OC)c(Br)c3)nc2c1	-5.7	-4.0	2.9	21634*	3.3

Screens: PubChem BioAssay, several laboratories
